Reference: PubChem BioAssay (NCATS)
Inconclusive results are not listed. Active and inactive are the calls of the source. Calls follow the shape of the full dose curve.

Experiment: Validation screen for inhibitors of Lassa infection (AID 463096)
Conditions: Lassa virus infection, cell-based; series mostly up to 46.1 µM; activity change, negative = inhibition: at the top concentration
% is scaled to controls: 0 for no effect and ±100 for the full control effect; potency is read from the fitted curve at half-maximal effect.

**Q.** With CN(C)CC/C=C1\c2ccccc2COc2ccccc21 as the compound, how does the “activity change, negative = inhibition” value read?
**A.** The value was -43.3% (inactive).

**Q.** Which “activity change, negative = inhibition” value does the source give for Cc1ccc(S(=O)(=O)NC(=O)NN2CCCCCC2)cc1 here?
**A.** The value was 20.6% (inactive).

**Q.** With CC1(C)NC(=O)N(c2ccc([N+](=O)[O-])c(C(F)(F)F)c2)C1=O as the compound, how does the “activity change, negative = inhibition” value read?
**A.** Its value is 26.4% (inactive).

**Q.** With Cc1nc2n(c(=O)c1CCN1CCC(c3noc4cc(F)ccc34)CC1)CCCC2 as the compound, how does the “activity change, negative = inhibition” value read?
**A.** Its value is -21.2% (inactive).

**Q.** Which “activity change, negative = inhibition” value does the source give for CC(C)(C)NC(=O)[C@H]1CC[C@H]2[C@@H]3CC[C@H]4NC(=O)C=C[C@]4(C)[C@H]3CC[C@]12C here?
**A.** The value was -24.6% (inactive).

**Q.** Which “activity change, negative = inhibition” value does the source give for Cc1cccc(C)c1OCC(C)N (configuration not stated) here?
**A.** The value was 30.4% (inactive).

**Q.** Which “activity change, negative = inhibition” value does the source give for CCCC(CCC)C(=O)O here?
**A.** Its value is 12.6% (inactive).

**Q.** For CC(=O)Nc1nnc(S(N)(=O)=O)s1, which “activity change, negative = inhibition” value is on record?
**A.** The value was -15.1% (inactive).

**Q.** Which “activity change, negative = inhibition” value does the source give for Cn1cnc([N+](=O)[O-])c1Sc1ncnc2nc[nH]c12 here?
**A.** Its value is -30.1% (inactive).

**Q.** With Cc1ccccc1C(OCCN(C)C)c1ccccc1 (configuration not stated) as the compound, how does the “activity change, negative = inhibition” value read?
**A.** The value was -38.7% (inactive).

**Q.** For Cc1oncc1C(=O)Nc1ccc(C(F)(F)F)cc1, which “activity change, negative = inhibition” value is on record?
**A.** Its value is -49.4% (inactive).

**Q.** With CC(C)[N+](C)(CCOC(=O)C1c2ccccc2Oc2ccccc21)C(C)C as the compound, how does the “activity change, negative = inhibition” value read?
**A.** Its value is -3.02% (inactive).

**Q.** Which “activity change, negative = inhibition” value does the source give for N=c1nc(N2CCCCC2)cc(N)n1O here?
**A.** Its value is 0.884% (inactive).

**Q.** For Cc1cn[nH]c1, which “activity change, negative = inhibition” value is on record?
**A.** Its value is -11.8% (inactive).

**Q.** With CC1=NS(=O)(=O)c2cc(Cl)ccc2N1 as the compound, how does the “activity change, negative = inhibition” value read?
**A.** Its value is 61.5% (inactive).

**Q.** For CCN(CC)CCCC(C)Nc1ccnc2cc(Cl)ccc12 (configuration not stated), which “activity change, negative = inhibition” value is on record?
**A.** Its value is -22.4% (inactive).

**Q.** With O=C(C1CCCCC1)N1CC(=O)N2CCc3ccccc3C2C1 (configuration not stated) as the compound, how does the “activity change, negative = inhibition” value read?
**A.** The value was -0.301% (inactive).

**Q.** For O=c1n(CCCN2CCN(c3cccc(Cl)c3)CC2)nc2ccccn12, which “activity change, negative = inhibition” value is on record?
**A.** Its value is 1.15% (inactive).

**Q.** For CN1CCN(C2=Nc3ccccc3Oc3ccc(Cl)cc32)CC1, which “activity change, negative = inhibition” value is on record?
**A.** Its value is -16.5% (inactive).

**Q.** With NC12CC3CC(CC(C3)C1)C2 as the compound, how does the “activity change, negative = inhibition” value read?
**A.** Its value is 34.3% (inactive).

**Q.** With O=C(c1ccccc1)c1ccc2n1CCC2C(=O)O (configuration not stated) as the compound, how does the “activity change, negative = inhibition” value read?
**A.** The value was 4.5% (inactive).

**Q.** Which Potency does the source give for CCN(CC)C(=S)SSC(=S)N(CC)CC here?
**A.** Its Potency is 10 µM (active).

**Q.** For O=C1CCc2cc(OCCCCc3nnnn3C3CCCCC3)ccc2N1, which “activity change, negative = inhibition” value is on record?
**A.** Its value is -39.3% (inactive).

**Q.** For COC(=O)[C@H]1[C@H]2C[C@@H]3c4[nH]c5cc(OC)ccc5c4CCN3C[C@H]2C[C@@H](OC(=O)c2cc(OC)c(OC)c(OC)c2)[C@@H]1OC, which Potency is on record?
**A.** Its Potency is 7.94 µM (active).

**Q.** Which “activity change, negative = inhibition” value does the source give for O=C(CCCN1CCC(O)(c2ccc(Cl)cc2)CC1)c1ccc(F)cc1 here?
**A.** The value was -43% (inactive).

**Q.** With CN/C(=C\[N+](=O)[O-])NCCSCc1ccc(CN(C)C)o1 as the compound, how does the “activity change, negative = inhibition” value read?
**A.** The value was -7.84% (inactive).

**Q.** Which “activity change, negative = inhibition” value does the source give for Cc1[nH]c(=O)c(C#N)cc1-c1ccncc1 here?
**A.** The value was 11.8% (inactive).

**Q.** For CCN(CC)CCNC(=O)c1cc(Cl)c(N)cc1OC, which “activity change, negative = inhibition” value is on record?
**A.** Its value is 12.8% (inactive).

**Q.** With Nc1nc2c(ncn2COC(CO)CO)c(=O)[nH]1 as the compound, how does the “activity change, negative = inhibition” value read?
**A.** Its value is 3.28% (inactive).

**Q.** Which “activity change, negative = inhibition” value does the source give for COc1cc2nc(N3CCN(C(=O)C4CCCO4)CC3)nc(N)c2cc1OC (configuration not stated) here?
**A.** Its value is -13.9% (inactive).

**Q.** For CN(C)c1nc(N(C)C)nc(N(C)C)n1, which “activity change, negative = inhibition” value is on record?
**A.** Its value is 29.8% (inactive).

**Q.** With O=C1N=C(O)CN1/N=C/c1ccc(-c2ccc([N+](=O)[O-])cc2)o1 as the compound, how does the “activity change, negative = inhibition” value read?
**A.** The value was 24.7% (inactive).
